Several values for one entry are separate records, joined by “and”; a condition that tells them apart may be missing. Identical values can stand only once. Inconclusive results are not listed. Some structures have more than one record in an assay (separate samples or runs), and their calls can disagree. Activity calls are given as the source filed them. The calls were made as follows: active = hit-call score of the fitted dose curve at least 0.9, where 1 is the maximum; inconclusive = response in the unintended direction; inactive = score below 0.9.
How the values were obtained:
[1] = ATG_M_06_XSP2: Attagene TRANS-FACTORIAL Multi-Species (XSP2) HepG2 Assay for M06 Transcription Factor (Internal Marker) (AID 2283811);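 also: hits are increases in signal above the DMSO baseline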
Method in brief: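 Internal-marker reporter transcript, quantified by RT-PCR, 6-FAM labelling, HpaI digestion and capillary electrophoresis, 24 hours after dosing transfected HepG2 cells with 3 nM 6-alpha-fluorotestosterone and 1.5 nM norgestrel present; DMSO baseline.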

[2] = tested on: turtle Estrogen Receptor (ERa), gene 101933533; assay: ATG_trERa_XSP2: Attagene TRANS-FACTORIAL Multi-Species (XSP2) HepG2 Assay for turtle Estrogen Receptor (ERa) (AID 2283812);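 also: actives raise reporter signal above DMSO so AC50 reflects agonist activity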
Method in brief: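 Readout is reporter mRNA quantified by RT-PCR with capillary electrophoresis after 24 h compound exposure, increase relative to DMSO. Uses transiently transfected human HepG2 liver cells carrying a chimeric turtle ERa-Gal4 receptor driving GAL4-UAS reporters.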

[3] = biological target: Estrogen receptor beta (Homo sapiens) (UniProt Q92731); assay: ATG_hERb_XSP2: Attagene TRANS-FACTORIAL Multi-Species (XSP2) HepG2 Assay for human Estrogen Receptor (ERb) (AID 2283813);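 also: actives raise reporter mRNA above DMSO so AC50 reflects agonist induction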
Method in brief: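 Transient TRANS reporter system in HepG2: after 24 h of chemical, RNA is reverse-transcribed, reporter cDNA amplified, FAM-labelled and sized by capillary electrophoresis. Induction of the human ERb-Gal4 reporter is measured relative to DMSO.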

[4] = biological target: GAL4 Transcription Factor (Internal Marker), GAL4 (gene 855828) (UniProt P04386); assay: ATG_GAL4_XSP2: Attagene TRANS-FACTORIAL Multi-Species (XSP2) HepG2 Assay for GAL4 Transcription Factor (Internal Marker) (AID 2283814);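 also: GAL4 reporter mRNA background control in MRTU transfected cells not a receptor target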
Method in brief: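 Background-control readout: gain-of-signal fitted against DMSO. After 24 h exposure of transfected HepG2 (MRTU, GAL4-UAS reporters; 3 nM 6-alpha-fluorotestosterone, 1.5 nM norgestrel present), transcripts quantified by RT-PCR and capillary electrophoresis fluorescence.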

[5] = tested on: turtle Androgen Receptor (AR), gene 101947425; assay: ATG_trAR_XSP2: Attagene TRANS-FACTORIAL Multi-Species (XSP2) HepG2 Assay for turtle Androgen Receptor (AR) (AID 2283815);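 as to AC50: potency for gain of reporter signal meaning activation above DMSO baseline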
Method in brief: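 Reporter transcripts were quantified via RT-PCR and capillary electrophoresis and fitted upward against DMSO. Transiently transfected human HepG2 cells carrying NR-Gal4 chimeras were exposed 24 h, with 3 nM 6-alpha-fluorotestosterone plus 1.5 nM norgestrel added.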

[6] = biological target: zebrafish Estrogen Receptor (ER1), esr1 (gene 259252) (UniProt P57717); assay: ATG_zfER1_XSP2: Attagene TRANS-FACTORIAL Multi-Species (XSP2) HepG2 Assay for zebrafish Estrogen Receptor (ER1) (AID 2283816)
Method in brief: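 After 24 h compound exposure, RNA from transfected HepG2 cells was reverse-transcribed and reporter transcripts resolved by capillary electrophoresis. The TRANS format reads exogenous zebrafish ER1-Gal4 chimera activity on GAL4-UAS elements; gain of signal against DMSO.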

[7] = biological target: chicken Estrogen Receptor (ERa), ESR1 (gene 396099) (UniProt P06212); assay: ATG_chERa_XSP2: Attagene TRANS-FACTORIAL Multi-Species (XSP2) HepG2 Assay for chicken Estrogen Receptor (ERa) (AID 2283817);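 also: actives raise reporter signal above DMSO so AC50 reflects ER activation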
Method in brief: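 Reporter mRNA induction read by RT-PCR, fluorescent labelling and capillary electrophoresis after 24 h exposure; positive-direction fit against DMSO baseline. HepG2 cells transfected with multiplexed GAL4-UAS units including chicken ERa chimera; medium contained 3 nM 6-alpha-fluorotestosterone plus 1.5 nM norgestrel.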

[8] = tested on: zebrafish Estrogen Receptor (ER2a), gene 317734; assay: ATG_zfER2a_XSP2: Attagene TRANS-FACTORIAL Multi-Species (XSP2) HepG2 Assay for zebrafish Estrogen Receptor (ER2a) (AID 2283818);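 also: hits raise reporter mRNA so AC50 reflects activation of zebrafish ER2a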
Method in brief: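 Multiplexed trans-reporter readout: RT-PCR then capillary electrophoresis of reporter transcripts after 24 h compound treatment. Human HepG2 carries transfected zebrafish ER2a-Gal4 chimera; 3 nM 6-alpha-fluorotestosterone plus 1.5 nM norgestrel present. Induction scored against DMSO.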

[9] = tested on: chicken Androgen Receptor (AR), gene 422165; assay: ATG_chAR_XSP2: Attagene TRANS-FACTORIAL Multi-Species (XSP2) HepG2 Assay for chicken Androgen Receptor (AR) (AID 2283819);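 also: hits raise reporter mRNA above DMSO so potency is for activation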
Method in brief: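 Readout is reporter mRNA induction via RT-PCR/capillary electrophoresis after 24 h chemical exposure, positive direction relative to DMSO. Transiently transfected HepG2 express chimeric chicken AR–GAL4; AR stimulated by 3 nM 6-alpha-fluorotestosterone and 1.5 nM norgestrel.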

[10] = tested on: frog Estrogen Receptor (ER), gene 398734; assay: ATG_frER1_XSP2: Attagene TRANS-FACTORIAL Multi-Species (XSP2) HepG2 Assay for frog Estrogen Receptor (ER) (AID 2283821);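 also: hits raise reporter mRNA above DMSO baseline so potency means agonist or activator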
Method in brief: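 HepG2 cells transiently transfected with multiplexed GAL4-UAS reporter units expressing chimeric NR-Gal4 proteins (TRANS format) were dosed for 24 h. Reporter mRNA was quantified by RT-PCR, FAM primer extension, HpaI digestion and capillary electrophoresis; gain of signal relative to DMSO.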

[11] = tested on: zebrafish Estrogen Receptor (ER2b), gene 317733; assay: ATG_zfER2b_XSP2: Attagene TRANS-FACTORIAL Multi-Species (XSP2) HepG2 Assay for zebrafish Estrogen Receptor (ER2b) (AID 2283823);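 also: fitted upward as reporter gain over DMSO so potency reflects activation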
Method in brief: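 HepG2 human liver cells transiently transfected with multiplexed GAL4-UAS reporter units expressing chimeric NR-Gal4 proteins; compounds dosed for 24 h. Reporter mRNA quantified by RT-PCR, 6-FAM labelling and capillary electrophoresis; gain-of-signal fitted against DMSO baseline.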

[12] = tested on: frog Androgen Receptor (AR), gene 399456; assay: ATG_frAR_XSP2: Attagene TRANS-FACTORIAL Multi-Species (XSP2) HepG2 Assay for frog Androgen Receptor (AR) (AID 2283824);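 also: reporter mRNA from GAL4-UAS units driven by Xenopus AR-Gal4 chimera; actives raise reporter signal above DMSO so AC50 reflects agonist-like induction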
Method in brief: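 Reporter transcript induction, read by RT-PCR with fluorescent capillary electrophoresis, in human liver HepG2 cells carrying an exogenous Xenopus AR-Gal4 fusion and GAL4-driven reporters; chemical exposure 24 hours, activity scored upward against DMSO controls.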

[13] = biological target: Estrogen receptor (Homo sapiens) (UniProt P03372); assay: ATG_hERa_XSP2: Attagene TRANS-FACTORIAL Multi-Species (XSP2) HepG2 Assay for human Estrogen Receptor (ERa) (AID 2283827)
Method in brief: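 Trans-activation of exogenous human ERa-Gal4 chimera read in HepG2 as reporter transcript after 24 h exposure; medium included 3 nM 6-alpha-fluorotestosterone and 1.5 nM norgestrel. Quantified by RT-PCR with capillary electrophoresis, positive-direction fitting against DMSO.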

[14] = tested on: frog Estrogen Receptor (ER2), gene 100174814; assay: ATG_frER2_XSP2: Attagene TRANS-FACTORIAL Multi-Species (XSP2) HepG2 Assay for frog Estrogen Receptor (ER2) (AID 2283828)
Method in brief: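 Read-out: reporter transcript levels by RT-PCR with 6-FAM primer extension, HpaI digestion and capillary electrophoresis, scored as induction over DMSO control. Transfected HepG2 carrying Xenopus ER2–GAL4 chimera; compounds incubated 24 h.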

[15] = biological target: zebrafish Thyroid Hormone Receptor alpha (TRa), thraa (gene 30670) (UniProt Q98867); assay: ATG_zfTRa_XSP1: Attagene TRANS-FACTORIAL Multi-Species (XSP1) HepG2 Assay for zebrafish Thyroid Hormone Receptor alpha (TRa) (AID 2283807)
Method in brief: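 Reporter transcripts driven by a chimeric zebrafish TRa–Gal4 protein were measured by RT-PCR with fluorescent labelling and capillary electrophoresis. These came from transiently transfected HepG2 cells after 24 h chemical exposure, with 3 nM 6-alpha-fluorotestosterone added; baseline was DMSO.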

[16] = biological target: zebrafish Thyroid Hormone Receptor beta (TRb), thrb (gene 30607) (UniProt Q9PVE4); assay: ATG_zfTRb_XSP1: Attagene TRANS-FACTORIAL Multi-Species (XSP1) HepG2 Assay for zebrafish Thyroid Hormone Receptor beta (TRb) (AID 2283809)
Method in brief: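 HepG2 cells transiently transfected with multiplexed GAL4-UAS reporter units expressing chimeric zebrafish TRb–Gal4. Dosed 24 h with 3 nM 6-alpha-fluorotestosterone present; reporter mRNA measured by RT-PCR, HpaI digestion and capillary electrophoresis; gain of signal versus DMSO.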

[17] = ATG_XTT_Cytotoxicity_XSP1: Cytotoxicity Assessment in the Attagene TRANS-FACTORIAL Multi-Species (XSP1) HepG2 Assay (AID 2283810)
Method in brief: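 XTT viability readout taken at 24 hours post-dosing in HepG2 liver cells co-treated with 3 nM 6-alpha-fluorotestosterone. Signal loss relative to DMSO controls reflects cytotoxicity.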

[18] = biological target: human Thyroid hormone Receptor beta (TRb), THRB (gene 7068) (UniProt P10828); assay: ATG_hTRb_XSP1: Attagene TRANS-FACTORIAL Multi-Species (XSP1) HepG2 Assay for human Thyroid hormone Receptor beta (TRb) (AID 2283808)
Method in brief: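 Readout is reporter mRNA induction measured by RT-PCR, fluorescent labelling and capillary electrophoresis, fitted upward relative to DMSO. Transiently transfected human HepG2 cells expressing NR-Gal4 chimeras were dosed for 24 h, medium containing 3 nM 6-alpha-fluorotestosterone.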

[19] = ATG_M_19_XSP2: Attagene TRANS-FACTORIAL Multi-Species (XSP2) HepG2 Assay for M32 Transcription Factor (Internal Marker) (AID 2283822)
Method in brief: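 Internal background marker in a multi-species nuclear receptor TRANS panel: transfected HepG2 cells exposed 24 h, with 3 nM 6-alpha-fluorotestosterone and 1.5 nM norgestrel present. Readout is RT-PCR of reporter transcripts resolved by capillary electrophoresis, gain-of-signal versus DMSO.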

[20] = tested on: zebrafish Androgen Receptor (AR), gene 100005148; assay: ATG_zfAR_XSP2: Attagene TRANS-FACTORIAL Multi-Species (XSP2) HepG2 Assay for zebrafish Androgen Receptor (AR) (AID 2283825);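 also: hits raise reporter mRNA above DMSO so AC50 reflects agonist-type gain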
Method in brief: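 After 24 h compound exposure in medium with 3 nM 6-alpha-fluorotestosterone plus 1.5 nM norgestrel, HepG2 cells carrying zebrafish AR–GAL4 reporter constructs were assessed for reporter mRNA gain by RT-PCR and capillary electrophoresis.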

Measured: AC50

zebrafish Thyroid Hormone Receptor beta (TRb), thrb (gene 30607), sequence (Q9PVE4 whole entry, looked up, the tested form may be a part): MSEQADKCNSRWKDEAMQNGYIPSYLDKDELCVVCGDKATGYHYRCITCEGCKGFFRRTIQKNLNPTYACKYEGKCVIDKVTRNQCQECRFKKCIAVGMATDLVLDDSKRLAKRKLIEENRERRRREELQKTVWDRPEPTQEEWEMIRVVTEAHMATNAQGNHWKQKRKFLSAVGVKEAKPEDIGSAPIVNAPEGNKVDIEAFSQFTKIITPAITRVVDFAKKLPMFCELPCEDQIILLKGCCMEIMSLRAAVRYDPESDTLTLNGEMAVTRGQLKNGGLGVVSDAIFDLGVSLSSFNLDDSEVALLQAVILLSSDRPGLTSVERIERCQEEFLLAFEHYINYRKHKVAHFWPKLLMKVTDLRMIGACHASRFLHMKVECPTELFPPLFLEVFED
GAL4 Transcription Factor (Internal Marker), GAL4 (gene 855828), sequence (P04386 whole entry, looked up, the tested form may be a part): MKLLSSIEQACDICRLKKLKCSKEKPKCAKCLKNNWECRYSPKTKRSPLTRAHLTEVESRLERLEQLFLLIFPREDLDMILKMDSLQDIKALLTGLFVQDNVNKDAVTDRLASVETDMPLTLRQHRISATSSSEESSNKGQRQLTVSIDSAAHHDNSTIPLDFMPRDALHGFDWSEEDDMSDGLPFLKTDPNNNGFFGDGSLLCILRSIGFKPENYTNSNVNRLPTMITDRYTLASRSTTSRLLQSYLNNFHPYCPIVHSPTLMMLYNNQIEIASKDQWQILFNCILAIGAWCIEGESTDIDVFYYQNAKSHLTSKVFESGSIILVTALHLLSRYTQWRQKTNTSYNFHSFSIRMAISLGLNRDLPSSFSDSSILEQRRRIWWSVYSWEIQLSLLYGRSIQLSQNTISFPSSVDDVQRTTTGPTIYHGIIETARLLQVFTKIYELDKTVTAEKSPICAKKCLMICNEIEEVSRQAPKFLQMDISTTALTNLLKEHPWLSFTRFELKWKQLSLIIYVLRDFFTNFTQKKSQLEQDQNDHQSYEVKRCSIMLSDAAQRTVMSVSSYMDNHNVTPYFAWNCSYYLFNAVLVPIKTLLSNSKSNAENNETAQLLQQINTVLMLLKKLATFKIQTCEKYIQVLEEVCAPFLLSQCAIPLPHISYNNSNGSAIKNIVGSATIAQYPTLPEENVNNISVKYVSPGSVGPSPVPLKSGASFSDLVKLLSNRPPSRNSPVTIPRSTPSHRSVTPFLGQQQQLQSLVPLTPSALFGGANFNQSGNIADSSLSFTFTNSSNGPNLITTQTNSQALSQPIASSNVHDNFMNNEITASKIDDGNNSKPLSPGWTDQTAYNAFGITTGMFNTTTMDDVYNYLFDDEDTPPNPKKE
zebrafish Estrogen Receptor (ER1), esr1 (gene 259252), sequence (P57717 whole entry, looked up, the tested form may be a part): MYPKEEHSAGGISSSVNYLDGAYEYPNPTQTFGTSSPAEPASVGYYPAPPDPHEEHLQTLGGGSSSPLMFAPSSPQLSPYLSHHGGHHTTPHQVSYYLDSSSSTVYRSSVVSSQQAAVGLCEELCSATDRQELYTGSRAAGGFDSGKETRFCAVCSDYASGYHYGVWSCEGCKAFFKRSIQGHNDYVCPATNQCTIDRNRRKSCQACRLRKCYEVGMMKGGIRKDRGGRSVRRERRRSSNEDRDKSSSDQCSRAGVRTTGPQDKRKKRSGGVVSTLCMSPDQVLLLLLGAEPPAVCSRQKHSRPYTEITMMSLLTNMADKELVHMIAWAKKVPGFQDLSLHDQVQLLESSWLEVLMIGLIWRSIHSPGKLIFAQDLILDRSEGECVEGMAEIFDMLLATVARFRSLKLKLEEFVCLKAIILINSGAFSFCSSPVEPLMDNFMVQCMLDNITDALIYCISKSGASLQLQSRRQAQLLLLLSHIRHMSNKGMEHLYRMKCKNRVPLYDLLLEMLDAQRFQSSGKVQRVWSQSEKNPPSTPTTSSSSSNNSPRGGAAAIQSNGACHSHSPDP
chicken Estrogen Receptor (ERa), ESR1 (gene 396099), sequence (P06212 whole entry, looked up, the tested form may be a part): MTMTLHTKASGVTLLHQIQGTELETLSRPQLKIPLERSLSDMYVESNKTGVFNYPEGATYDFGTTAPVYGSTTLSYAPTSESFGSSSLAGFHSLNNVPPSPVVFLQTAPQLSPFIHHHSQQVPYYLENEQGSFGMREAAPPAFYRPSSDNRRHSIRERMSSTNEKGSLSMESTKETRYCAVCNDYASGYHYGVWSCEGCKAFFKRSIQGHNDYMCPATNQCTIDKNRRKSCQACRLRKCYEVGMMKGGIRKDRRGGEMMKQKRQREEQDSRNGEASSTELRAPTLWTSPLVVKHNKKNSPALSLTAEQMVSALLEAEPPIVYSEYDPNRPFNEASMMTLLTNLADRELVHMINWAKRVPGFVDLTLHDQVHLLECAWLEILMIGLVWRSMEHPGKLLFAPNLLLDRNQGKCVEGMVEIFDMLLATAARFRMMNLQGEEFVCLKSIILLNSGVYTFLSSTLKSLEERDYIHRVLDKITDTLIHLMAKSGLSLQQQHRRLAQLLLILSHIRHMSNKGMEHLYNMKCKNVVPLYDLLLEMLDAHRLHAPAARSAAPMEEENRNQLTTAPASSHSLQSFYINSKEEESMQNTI
Estrogen receptor (Homo sapiens), sequence (P03372 whole entry, looked up, the tested form may be a part): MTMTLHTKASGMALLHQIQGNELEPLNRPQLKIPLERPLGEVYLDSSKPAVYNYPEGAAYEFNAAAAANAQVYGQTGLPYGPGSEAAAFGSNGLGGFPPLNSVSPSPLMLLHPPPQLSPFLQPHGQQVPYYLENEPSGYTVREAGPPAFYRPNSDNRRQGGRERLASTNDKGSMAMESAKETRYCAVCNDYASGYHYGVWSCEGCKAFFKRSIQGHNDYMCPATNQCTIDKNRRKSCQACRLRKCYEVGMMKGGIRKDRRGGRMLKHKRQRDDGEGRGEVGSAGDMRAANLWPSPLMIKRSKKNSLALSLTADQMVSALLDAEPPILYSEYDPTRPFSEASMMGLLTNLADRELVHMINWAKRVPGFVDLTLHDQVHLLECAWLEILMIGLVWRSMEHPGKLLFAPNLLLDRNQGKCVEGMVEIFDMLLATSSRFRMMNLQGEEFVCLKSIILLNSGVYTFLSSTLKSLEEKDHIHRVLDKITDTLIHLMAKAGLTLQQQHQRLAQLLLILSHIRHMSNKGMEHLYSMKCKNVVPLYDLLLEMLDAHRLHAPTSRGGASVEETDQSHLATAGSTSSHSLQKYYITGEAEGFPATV
Estrogen receptor beta (Homo sapiens), sequence (Q92731 whole entry, looked up, the tested form may be a part): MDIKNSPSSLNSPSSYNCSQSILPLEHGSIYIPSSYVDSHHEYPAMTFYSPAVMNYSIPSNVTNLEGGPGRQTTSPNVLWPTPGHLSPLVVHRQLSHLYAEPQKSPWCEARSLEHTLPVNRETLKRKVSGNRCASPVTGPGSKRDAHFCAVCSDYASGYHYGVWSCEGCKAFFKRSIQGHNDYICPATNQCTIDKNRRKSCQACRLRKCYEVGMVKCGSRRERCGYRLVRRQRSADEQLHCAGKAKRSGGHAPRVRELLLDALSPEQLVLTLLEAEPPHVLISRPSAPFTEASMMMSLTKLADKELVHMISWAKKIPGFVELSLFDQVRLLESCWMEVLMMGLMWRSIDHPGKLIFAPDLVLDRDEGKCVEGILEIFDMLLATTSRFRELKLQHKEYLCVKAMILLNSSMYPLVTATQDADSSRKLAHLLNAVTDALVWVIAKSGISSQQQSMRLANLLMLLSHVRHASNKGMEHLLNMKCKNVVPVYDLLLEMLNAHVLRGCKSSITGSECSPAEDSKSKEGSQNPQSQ
zebrafish Thyroid Hormone Receptor alpha (TRa), thraa (gene 30670), sequence (Q98867 whole entry, looked up, the tested form may be a part): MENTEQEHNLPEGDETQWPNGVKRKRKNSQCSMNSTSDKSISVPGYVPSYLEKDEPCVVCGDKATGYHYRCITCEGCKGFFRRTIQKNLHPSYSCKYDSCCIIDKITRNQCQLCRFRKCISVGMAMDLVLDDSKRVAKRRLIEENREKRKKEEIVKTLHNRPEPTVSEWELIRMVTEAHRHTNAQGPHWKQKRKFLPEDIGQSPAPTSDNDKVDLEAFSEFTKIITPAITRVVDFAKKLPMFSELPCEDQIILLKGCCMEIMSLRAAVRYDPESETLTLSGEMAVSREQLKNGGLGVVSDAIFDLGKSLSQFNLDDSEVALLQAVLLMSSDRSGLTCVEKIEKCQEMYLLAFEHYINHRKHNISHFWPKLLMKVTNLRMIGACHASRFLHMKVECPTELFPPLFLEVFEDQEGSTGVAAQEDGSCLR
human Thyroid hormone Receptor beta (TRb), THRB (gene 7068), sequence (P10828 whole entry, looked up, the tested form may be a part): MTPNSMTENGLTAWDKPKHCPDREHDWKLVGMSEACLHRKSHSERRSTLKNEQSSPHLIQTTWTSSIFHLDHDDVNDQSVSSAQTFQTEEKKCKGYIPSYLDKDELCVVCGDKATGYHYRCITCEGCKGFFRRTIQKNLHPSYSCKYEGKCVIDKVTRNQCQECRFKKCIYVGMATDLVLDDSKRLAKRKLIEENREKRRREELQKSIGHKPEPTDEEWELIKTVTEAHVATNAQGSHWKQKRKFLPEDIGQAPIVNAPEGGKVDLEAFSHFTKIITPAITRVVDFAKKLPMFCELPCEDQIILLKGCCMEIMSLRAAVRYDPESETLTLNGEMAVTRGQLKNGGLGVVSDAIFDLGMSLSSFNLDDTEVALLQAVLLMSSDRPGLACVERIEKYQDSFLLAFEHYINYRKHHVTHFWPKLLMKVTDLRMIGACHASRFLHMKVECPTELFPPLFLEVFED

CCCOC(=O)c1ccc(O)cc1
inactive: [1] | [4] | [5] | [6] | [12]
active: [2] 72.9 µM and 726 nM | [3] 31.9 µM and 2.52 µM | [6] 11.1 µM | [7] 27.8 µM and 9.35 µM | [8] 51 µM and 3.49 µM | [9] 32000 nM | [10] 27.7 µM and 407 nM | [11] 65.8 µM and 8.51 µM | [13] 23.5 µM and 2.61 µM | [14] 38.2 µM and 1.53 µM

CCC(=C(c1ccc(O)cc1)c1ccc(OCCN(C)C)cc1)c1ccccc1
inactive: [1] | [3] | [4] | [6] | [11] | [14]

O=C(O)Cc1cc(I)c(Oc2cc(I)c(O)c(I)c2)c(I)c1
inactive: [1] | [2] | [4] | [5] | [6] | [8] | [9] | [10] | [11] | [12]

CC[C@H](c1ccc(O)cc1)[C@@H](CC)c1ccc(O)cc1
inactive: [15] | [16] | [17] | [1]
active: [2] 0.0546 nM | [3] 0.147 nM | [6] 0.000411 µM | [7] 0.0247 nM | [8] 0.124 nM | [10] 0.183 nM | [11] 0.146 nM | [13] 0.0634 nM | [14] 0.000289 µM

CCC(C)(C)C1CCC(O)CC1 (stereo not drawn)
not listed: [3] | [5] | [9] | [12] | [14] | [17] | [20]
inactive: all other assays above

Cc1oc(-c2ccccc2)nc1CCOc1ccc(C[C@H](Nc2ccccc2C(=O)c2ccccc2)C(=O)O)cc1
inactive: [15] | [16] | [17] | [1] | [2] | [3] | [10] | [13]

c1ccc2c(c1)ccc1ccccc12
inactive: [1] | [2] | [4] | [7] | [8] | [10] | [11] | [13] | [14]
active: [11] 80900 nM | [13] 21300 nM | [14] 57.3 µM

C#C[C@]1(O)CC[C@H]2[C@@H]3CCC4=CC(=O)CC[C@@H]4[C@H]3CC[C@@]21C
inactive: [19]
active: [2] 122 nM | [3] 2430 nM | [5] 180000 nM | [6] 1.65 µM | [7] 76.6 nM | [8] 83.4 nM | [11] 299 nM | [12] 2800 nM | [20] 1840 nM | [14] 1.5 µM

O=c1c(-c2ccc(O)cc2)coc2cc(O)ccc12
active: [2] 994 nM and 448 nM | [5] 2320 nM | [6] 6.22 µM and 2.67 µM | [7] 1.49 µM and 369 nM | [8] 385 nM and 164 nM | [10] 983 nM and 478 nM | [11] 3.4 µM and 1.67 µM | [14] 1.14 µM and 219 nM
inactive: [1] | [5] | [9] | [12] | [20]

Oc1cc2ccccc2c2ccccc12
inactive: [2] | [3] | [4] | [6] | [8] | [19] | [11]

From PubChem BioAssay (EPA / NIEHS)
